# Mito fusion act: qHTS Assay for Small Molecule Inhibitors of Mitochondrial Division or Activators of Mitochondrial Fusion; S. cerevisiae fusion-defective mutant growth rescue, CellTiterGlo 48 h; 320,000 compounds, 0.23% hits; AID 485298, 2010; Potency, µM (series often up to 46.1 µM), for the others: top-dose growth rescue (activation), hits mostly activators; further: % of control where 0% means no effect; nearly all actives have a fitted effect of over 45% in size
#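 Growth-rescue viability read-out: after 48 h at the non-permissive 37C in glycerol/ethanol YPEG, yeast mitochondrial fusion mutants are measured by CellTiterGlo luminescence; compounds (23 nl pinned per well) restoring growth score as division inhibitors or fusion activators.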
# Abeta rescue: qHTS for compounds that reverse cellular toxicity of Amyloid beta (A-beta) peptide in yeast: Primary Screen; yeast expressing A-beta42, growth rescue, OD600, 48 h; response scale: 0% DMSO, 100% iron-clioquinol control; Potency, µM (highest dose often 46.1 µM), actives largely listed as activators; 410,000 compounds, 0.063% hits; AID 1347071, 2019; further: nearly all actives have a fitted effect of over 55% in size
#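 Growth rescue measured by 600 nm absorbance after 48 h yeast culture at 30 C with compound. Values normalized between DMSO and an equimolar ferric chloride plus clioquinol control.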
# FUS yeast rescue: qHTS for Suppressors of FUS Proteinopathy: Primary screen using FUS-linked yeast assay. AID 1347120, 2019. S. cerevisiae FUS-expressing, growth rescue, OD600, 24 h. 390,000 compounds, 0.24% hits. Potency, µM (series often up to 76.6 µM), hits mostly activators;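 further: plate controls were DMSO vehicle for no effect and reference control for full effect; nearly all actives have a fitted effect of over 55% in size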
#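 Galactose (2%) drives FUS expression in yeast precultured in raffinose; seeding density OD 0.005. Test compounds incubated 24hr at 30C and 99% humidity before absorbance at 600 nm was measured.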
# TDP43 rescue: qHTS of TDP-43 Inhibitors. TDP-43 expressing yeast growth rescue, BacTiter-Glo, 24 h. Potency, µM (series often up to 46.1 µM), inactives show at the highest dose growth rescue (activation), usual class: activators. 410,000 compounds, 1.8% hits; further: % of control where 0% means no effect; nearly all actives have a fitted effect of over 50% in size
#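 Readout is BacTiter-Glo luminescence of cell growth, so inhibitors register as activators. TDP-43-expressing yeast at OD600=0.02 in galactose medium, after raffinose pregrowth to mid-log, were incubated with compound for 24 hr at 30 deg C.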
# aSyn rescue: qHTS of alpha-syn Inhibitors; 370,000 compounds, 0.14% hits; Potency, µM (doses to about 46.1 µM), for the others: top-dose growth rescue (activation), most hits filed as activators; Yeast expressing alpha-synuclein, growth rescue, BacTiter-Glo, 24 h; AID 652106, 2013; further: % of control where 0% means no effect; nearly all actives have a fitted effect of over 65% in size
#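 Screening used galactose-induced yeast with toxic alpha-synuclein levels, exposed to compound for 24 hr at 30 deg C. Cell growth, read with BacTiter-Glo luminescence, gave the measured signal.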
# * = called active by the depositor; i = inactive; ? = inconclusive; · = no result given; ! = not active in a repeat; [ ] = another dose, or the depositor's remark. Sampled rows, rich in hits. Any-hit rate of the full collection: about 2.2%. The call rests on the fitted dose curve; in most records, active means well fitted curve in the direction sought with a large enough effect; inconclusive means small, poorly fitted or top-dose-only effect, or another doubt; inactive means no such curve, though single readings can be large; an effect the other way counts as inactive or inconclusive. Potency means the concentration at half of the fitted maximal effect.
SMILES,Mito fusion act,Abeta rescue,FUS yeast rescue,TDP43 rescue,aSyn rescue
Cc1nc2cc(C(=O)NCCC3=CCCCC3)ccc2n1-c1ccc(Br)cc1,·,i,25µM*,?,·
COc1ccc([C@H]2CC(=O)C=C(c3cccc(F)c3OC)C2)cc1,14%,i,i,22µM*,13%
CCCCCCSc1cc(-c2nc3cnccn3c2NCCCC)ccc1OC,·,i,?,0%,-64%
CCOc1ccc(C(=O)Nc2ccc3c(c2)OCCO3)cc1Br,·,i,i,18µM*,·
COc1ccc(C2=CC(c3cc(Br)ccc3F)n3c(nc4ccccc43)N2)cc1 (stereo not drawn),·,i,i,?,·
O=S(=O)(c1ccc2ccccc2c1)N1CCN(c2ccc(O)cc2)CC1,·,i,i,11µM*,?
Cc1nn(-c2ccccc2)c(OC(=O)C(C)(C)C)c1Sc1ccccc1,·,i,i,?,·
COc1ccc(C2CC(c3ccc(Cl)cc3)=NN2C(C)=O)cc1 (stereo not drawn),0%,i,i,13µM*,?
CCCN1Cc2cccc(C(=O)Nc3ccc(C)cc3)c2C1=O,2%,i,i,8%,-7%
N#Cc1ccccc1S(=O)(=O)N1CCN(C(=O)C2COc3ccccc3O2)CC1 (stereo not drawn),5%,i,·,11%,0%
CCOC(=O)c1sc(NC(=O)c2cc(-c3ccccc3C)nc3ccccc23)c(C#N)c1C,1%,i,i,1%,-32%
Cc1cccc2c1nc(-c1ccccc1)n1nnnc21,-2%,i,i,-11%,-4%
O=C(NCCc1ccccc1)OCc1cn(-c2ccc(F)c(F)c2)nn1,·,·,i,·,·
CCOc1ccc(C2=CC(c3cc(Br)ccc3F)n3ncnc3N2)cc1Cl (stereo not drawn),·,i,i,35µM*,·
O=C(N/N=C/c1cc([N+](=O)[O-])cc(Br)c1O)C12CC3CCC(CC(C3)C1)C2,0%,i,i,4.5µM*,0%
CCOc1ccc(CN(CCc2ccc3c(c2)OCO3)Cc2cc(OC)cc(OC)c2)cc1,·,i,i,-4%,·
CCCCCn1c(=O)c2ccccc2n2c(CCl)nnc12,-6%,i,i,16µM*,5%
O=C(OCC(=O)c1c[nH]c2ccccc12)c1cncc(Br)c1,·,i,i,11µM*,-5%[1.84 µM]
O=C(Cn1c(SCCOc2ccccc2Cl)nc2ccccc21)N1CCCCC1,·,i,?,0%,·
CC1CCCC(C)N1CC(O)Cn1c2ccccc2c2ccccc21 (stereo not drawn),3%,i,i,11µM*,6%
COC(=O)c1ccc2nc(-c3ccco3)c(Cc3ccc(C)cc3)n2c1,·,i,i,20µM*,?
CN=c1scc(-c2cccs2)n1/N=C/c1ccccc1O,18%,i,·,3%,-15%
C[C@H]1[C@@H](OC(=O)NCc2ccccc2)CC[C@@]23CCCN2C(=O)CCC[C@@H]13,·,·,i,·,·
Cc1c(C(C)(C)O)[nH]c2ccc(C(F)(F)F)cc12,2%,18µM*,i,35µM*,5%
Cc1ncsc1CCOC(=O)c1cccnc1,1%,i,i,3%,2%
SMILES,Mito fusion act,Abeta rescue,FUS yeast rescue,TDP43 rescue,aSyn rescue
O=C(c1cccs1)N1CCN(c2ccc([N+](=O)[O-])cc2F)CC1,1%,i,i,21%,2%
Cc1cccc(N2CCN(C(=O)C3CCN(C(=O)c4cc5sccc5n4C)CC3)CC2)c1C,·,?,?,35µM*,·
N#Cc1c2n(c3c(=O)n(Cc4ccc(Cl)cc4)cnc13)CCCCC2,11%,i[9.22 µM],i,20µM*,13%
Cc1cc(NC(=O)c2ccc(C#N)cc2)n(-c2ccccn2)n1,-4%,?,i,-11%,-12%
CC(CCc1ccccc1)NC(=O)Cn1c(=O)nc(-c2ccccc2)c2cc(Cl)ccc21 (stereo not drawn),·,i,i,17%,·
C#CCOCCOCCOCCNc1nc(N2CCN(C(=O)CCCCCCCCCCNC(=O)[C@@H](CCSC)n3cc(CCO)nn3)CC2)nc(N2CCN(C(=O)CCCCCCCCCCNC(=O)[C@H](CCC(=O)O)n3cc(CCCCCN)nn3)CC2)n1,-9%,i,11µM*,19%,-21%
Oc1ccc(-c2nccc(-c3cccs3)n2)cc1,6%,i,i,13µM*,-2%
O=C(Cn1ccn(-c2ccc(F)cc2)c(=O)c1=O)NCCc1ccccc1,·,i,i,2%,·
CN(C)/[N+]([O-])=N/Oc1ccc([N+](=O)[O-])cc1[N+](=O)[O-],·,·,·,·,-47%
O=c1[nH]c(=S)c2[nH]cnc2[nH]1,·,·,·,·,-3%
OCc1cccc(-c2cnc3c(Nc4cccc(OC(F)(F)C(F)F)c4)nccn23)c1,·,i,?,20µM*,-7%
Cc1ccc(C(CC(=O)NCC2(c3ccccc3)CCCC2)c2ccccc2)c(O)c1 (stereo not drawn),·,i,i,8%,·
O=C(COC(=O)CSc1ccc([N+](=O)[O-])cc1)NCC1CCCO1 (stereo not drawn),4%,i,i,2%,-6%
CCc1ccc(S(=O)(=O)Nc2cccc(-c3ccc(OC)nn3)c2)s1,·,i,?,18µM*,·
O=C1C(=O)c2ccc(-c3ccccc3)cc2-c2ccccc21,-21%,i,i,3.5µM*,-36%
CCC1CN(C(=O)Nc2ccc(Br)cc2F)c2ccccc2S1 (stereo not drawn),·,i,i,-15%,·
CSc1ccccc1NC(=O)COC(=O)/C=C/c1ccco1,·,i,i,5µM*,1%
CC1Cc2cc(S(=O)(=O)CCC(=O)Nc3ccc(OC(F)(F)F)cc3)ccc2N1C(=O)C1CC1 (stereo not drawn),·,i,i,0%,·
CCc1cc2c(N3CCN(c4ccccc4)CC3)ncnc2s1,7%,i,i,13µM*,12%
CCc1cc2c(cc3c(=O)n(CC(=O)NCc4cc(Br)ccc4OC)ncn32)s1,·,i,i,14%,·
COc1cc(F)ccc1-c1csc(C(O)c2ccccc2)n1 (stereo not drawn),·,i,?,35µM*,21%
CN(C)c1ccc(/C=C/c2ncnc3ccccc23)cc1,·,·,·,·,11%
C[C@H]1C2CC(OC(=O)Nc3ccc4c(c3)OCO4)C(C2)[C@H]2CCCCN21 (stereo partly drawn),·,·,i,·,·
O=C(Nc1ccccc1N1CCOCC1)c1ccc([N+](=O)[O-])o1,-1%,i,i,10%,-16%
CC(=O)Nc1ccc(S(=O)(=O)NCc2cccn2Cc2cccc(C)c2)cc1,·,i,i,16%,·
COc1ccc(NC(=S)N2CCC(c3ccc(C)cc3)C2)cc1 (stereo not drawn),-5%,?,i,8%,9%
O=C(COc1ccccc1F)Nc1ccc2nc(SCC(=O)N3CCCC3)sc2c1,·,i,i,12%,·
CCCc1nnc(NC(=O)c2nc(S(=O)(=O)Cc3ccc(C)cc3)ncc2Cl)s1,-16%,i,i,11µM*,17%
